Hit rate of the full screen: of about 370,000 compounds, about 1,100 (0.3%) were called active. No stated cut-off is given here; in the data, active means inhibition above about 13%; inactive means the rest. For the sample, actives were picked, then their nearest neighbours and some compounds at random.

A word on the inhibition: it is the change of the read-out against control, counted positive when it falls.

The test deals with Methyl-CpG-binding domain protein 2 (Homo sapiens) (UniProt Q9UBB5). Description: inhibitors of MBD2 binding to methylated DNA, primary screen, biochemical, TR-FRET, DNA-binding domain, human (AID 686964). Conditions: MBD2 binding to methylated oligonucleotide, at 4.4 µM, hits give high values. A general note: Time-resolved FRET reads energy transfer from a long-lived donor to a nearby acceptor.
Sequence of Methyl-CpG-binding domain protein 2 (Homo sapiens) (Q9UBB5 whole entry, looked up, the tested form may be a part): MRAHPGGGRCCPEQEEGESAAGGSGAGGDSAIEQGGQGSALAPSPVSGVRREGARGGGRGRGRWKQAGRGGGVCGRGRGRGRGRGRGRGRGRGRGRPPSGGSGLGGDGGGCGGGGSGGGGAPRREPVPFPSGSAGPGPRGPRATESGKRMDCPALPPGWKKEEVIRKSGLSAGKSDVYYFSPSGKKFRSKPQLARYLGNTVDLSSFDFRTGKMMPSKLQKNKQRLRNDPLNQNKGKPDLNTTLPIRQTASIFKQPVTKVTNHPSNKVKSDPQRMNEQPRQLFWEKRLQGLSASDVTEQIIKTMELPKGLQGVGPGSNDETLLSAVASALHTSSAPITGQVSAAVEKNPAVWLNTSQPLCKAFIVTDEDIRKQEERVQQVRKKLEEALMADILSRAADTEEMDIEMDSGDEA
On to `CCC(=O)Nc1cccc(C2=NOC3(C2)C[C@@H](C(N)=O)N(C(=O)c2cc([N+](=O)[O-])cc([N+](=O)[O-])c2C)C3)c1` (stereo not given in full), for which the inhibition is -0.08% (inactive).
For `O=C1CC(c2ccc3c(c2)OCO3)N=C2N(CC3CC3)C/C(=C/c3ccccc3)N12` (stereo not given) the value was -1.23% (inactive); for `CN(C)CCNC(=O)c1ccc(Cl)c2cc3ccccc3nc12`, 51.2% (active).
As for `CCCC[C@H](C(=O)N(CC)c1ccccc1)[C@@H](O)c1ccc2ccccc2c1`, the inhibition is -3.72% (inactive).
As for `O=S1(=O)c2c(cccc2N2CCSCC2)Oc2ccccc2CN1Cc1cn(Cc2ccc(F)cc2)nn1`, the inhibition is -0.08% (inactive).
Consider `CO/N=C(/CS(=O)(=O)c1ccc(Br)cc1)c1ccc(OC)cc1`, for which the inhibition was 14% (active).
For `COC(=O)C(=Nc1ccccc1)/C(C(=O)C(=O)N(C)c1ccccc1)=C(\O)c1ccc(Cl)cc1`, the inhibition was -5.32% (inactive).
In the case of `CCC(NC(=O)C1C2C=CC3(CN(Cc4ccccc4)C(=O)C13)O2)c1ccccc1` (stereo not given), the inhibition was 0.25% (inactive).
On to `COc1ccc2c(c1)c(=Cc1ccc(N(C)C)cc1)c1cc(-c3ccccc3)[n+](C)n12`, for which the inhibition is 29.6% (active).
Regarding `CC(=O)c1ccc(OCC(=O)N(C)C2CCS(=O)(=O)C2)cc1` (stereo not given), the inhibition was 1.21% (inactive).
`CCCn1c(SCC(=O)Nc2c(C)cccc2C)nnc1C(C)C`: the inhibition is 6.66% (inactive).
In the case of `CCOC(=O)C1CCCN(C(=O)c2ccc(N(C)C)cc2)CC1` (stereo not given), the inhibition was 7.99% (inactive).
Turning to `COc1nc(Oc2ccc(=O)n(C)n2)nc(N(C)C)n1`, the inhibition is -3.73% (inactive).
Turning to `O=C1CC[C@@]23CCCN2C(=O)CCC[C@H]3[C@H]1Cc1ccccc1`, the inhibition is 1.8% (inactive).
On to `Cc1ccc(C)c(NC(=O)c2ccc(OC(=O)c3ccco3)cc2)c1`, for which the inhibition is 19.6% (active).
To `Fc1ccc2nc(COCc3nc4ccc(F)cc4[nH]3)[nH]c2c1` belongs -0.41% (inactive); to `CCCCC(=O)N[C@@H]1CC[C@@]23CCCN2C(=O)CCC[C@H]3[C@H]1C`, -0.72% (inactive); to `O=C(CCCCCN1C(=O)C2C3C=CC(C3)C2C1=O)Nc1ccccc1` (stereo not given), -6.87% (inactive).
With `CCCCCCCCN1C(=O)[C@@H](CC(=O)NCc2ccccc2)C[C@@]2(C(=O)OC)C1=C[C@H](C(C)(C)C)O[C@@H]2C`, the inhibition is 3.75% (inactive).
On to `O=C(CNC(=O)c1ccccc1)OC(C(=O)Nc1cc([N+](=O)[O-])ccc1F)c1ccccc1` (stereo not given), for which the inhibition was 0.02% (inactive).
On to `COc1cccc(/C=C2\CC3(OC(C)=O)CCCN2C3)c1` (stereo not given), for which the inhibition was 1.18% (inactive).
`CN(C)[C@@H]1C(=O)C(C(N)=O)=C(O)[C@@]2(O)C(=O)C3=C(O)c4c(O)ccc(Cl)c4[C@@H](O)[C@H]3C[C@@H]12`: the inhibition is 17.8% (active).
For `COc1cccc2c1C(=O)c1c(O)c3c(c(O)c1C2=O)CC(O)(C(C)=NNC(=O)c1ccc(Cl)c(Cl)c1)CC3OC1CC(N)C(O)C(C)O1` (stereo not given) the value was 111% (active); for `CC(OC(=O)c1ccc(S(=O)(=O)N2CCOCC2)cc1)c1ccccc1` (stereo not given), 5.42% (inactive).
As for `Cc1cc2c(nc1C)CCCN2C`, the inhibition was -0.93% (inactive).
As to `COc1ccc(OCCCC(=O)Nc2cccc(S(=O)(=O)N3CCCCCC3)c2)cc1`, the inhibition was -2.96% (inactive).
To `CCOC(=O)C1CCCN(C(=O)c2ccc(C)c(F)c2)CC1` (stereo not given) belongs -3.99% (inactive).
For `CCOC(=O)c1ccn(-c2nc(-c3ccco3)cc(C(F)(F)F)n2)n1` the value was 1.89% (inactive); for `C=C(C)C#CC(Cc1ccccc1)NCC1CC1` (stereo not given), -0.24% (inactive).
As to `COc1ccc(NS(=O)(=O)c2cc3c(cc2C)N(C(C)=O)CCO3)cc1`, the inhibition was -5.65% (inactive).
Turning to `COC(=O)c1ccc2nc(C3CCCCC3)c(Cc3cccc(F)c3)n2c1`, the inhibition is 19% (active).
With `CCOc1cc(N2CCOCC2)c(OCC)cc1NC(=O)c1cc(C)nc2ccccc12`, the inhibition was 13.2% (active).
Regarding `COC(=O)[C@]12C[C@H](CC(=O)NCc3ccc(OC)c(OC)c3)C(=O)N(Cc3ccccc3)C1=C[C@H](C(C)C)O[C@@H]2C1CC1`, the inhibition was -2.93% (inactive).
For `Cc1nc(S(=O)(=O)c2ccc(Br)cc2)nc2c1CCC2` the value was 1.36% (inactive); for `Cc1nc(CNc2ncnc3ccc(-c4ccc5c(c4)OCO5)cc23)cs1`, -2.98% (inactive); for `Brc1ccc(-c2n(-c3ccccn3)c3ccccc3[n+]2-c2ccccn2)cc1`, 27.6% (active).
On to `O=C1CCC2(CCC(c3ccc(Cl)cc3)CC2)N1CCO` (stereo not given), for which the inhibition is -0.8% (inactive).
Take `COC(=O)[C@]1(C#N)CC(=O)N(CC2CCCCC2)[C@@H]1c1ccccc1`: the inhibition was -3.31% (inactive).
As to `Cc1ccc(C(=O)Nc2ccc3c(c2)OCO3)cc1S(=O)(=O)N1CCCCC1`, the inhibition was 13.4% (active).
Regarding `Cc1ccc(-c2noc(CCC(=O)Nc3ccccc3N3CCN(C)CC3)n2)cc1`, the inhibition is -4.01% (inactive).
For `Cc1cc(OCc2cc(C(=O)NCc3cc(C(C)C)no3)no2)cc(C)c1Cl` the value was 4.94% (inactive); for `Cc1ccc(-c2nc3c(Cl)cc(C(F)(F)F)cn3c2Cc2cccc(Cl)c2)cc1`, -2.87% (inactive).
For `Cc1ccc(OCc2nnc(SC/C=C/c3ccccc3)n2Cc2ccco2)cc1`, the inhibition was -3.87% (inactive).
For `CC(C)CCN1CCC(C)(NC(=O)c2ccccc2)C1=O` (stereo not given), the inhibition was 0.15% (inactive).
For `CC(C)C(C#CC1CC1)N(Cc1ccc2c(c1)OCO2)C(N)=NC(=O)/C=C/c1cccc(C(F)(F)F)c1` (stereo not given) the value was -0.7% (inactive).
As for `CN(C)Cc1cn(-c2ccc(-c3noc4c3C(=O)N(CC(=O)N3CCOCC3)CC4)cc2)nn1`, the inhibition is -2.86% (inactive).
On to `CC(C)(C)NC(=O)COC(=O)c1cc(Cl)ccc1[N+](=O)[O-]`, for which the inhibition is -1.21% (inactive).
On to `O=C(CSc1nc2ccccc2nc1N1CCCCC1)N1CCN(S(=O)(=O)c2cccc([N+](=O)[O-])c2)CC1`, for which the inhibition is -6.32% (inactive).
For `COc1ccc(OCc2cc(C(=O)NCC3(C)COC3)no2)c(Cl)c1` the value was 17.4% (active); for `COc1ccc2c(CC(=O)NNC(=O)c3ccccc3F)coc2c1`, -1.98% (inactive).
As for `CCOc1ccc(Oc2c(Cl)cnn(-c3ccc(C)cc3)c2=O)cc1`, the inhibition is 3.14% (inactive).
Turning to `COC(=O)c1ccc2nc(-c3ccc(F)cc3)c(Cc3ccc(C)cc3)n2c1`, the inhibition was 3.12% (inactive).
For the molecule `Cc1ccc(NC(=O)C2CC(=O)N(c3ccc4c(c3)OCCO4)C2)cc1S(=O)(=O)N1CCCCCC1` (stereo not given), the inhibition is 2.94% (inactive).
For `COC(=O)[C@]12C[C@H](CC(=O)NCc3ccccc3)C(=O)N(CCc3ccc(OC)c(OC)c3)C1=C[C@H](C(C)(C)C)O[C@@H]2C`, the inhibition was 1.88% (inactive).
Turning to `Cc1cc(C)c2nc3nc(C)cc(C)c3c(N)c2c1`, the inhibition was 19.4% (active).

The record behind these values is PubChem BioAssay AID686964 (The Scripps Research Institute Molecular Screening Center, 2013).
